Data as given in the supplement of paper PMC4166925.
± gives the standard deviation of the averaged measurements. Over roughly 33,000 sequences, “E-score (dimensionless, -0.5 to 0.5)” has its median near -0.049; the highest 2% begin near 0.37. Shown is part of a subset that was picked to be rich in the highest values.

System: T1, PmTbr T-box DNA-binding domain (GST fusion)
T1 sequence: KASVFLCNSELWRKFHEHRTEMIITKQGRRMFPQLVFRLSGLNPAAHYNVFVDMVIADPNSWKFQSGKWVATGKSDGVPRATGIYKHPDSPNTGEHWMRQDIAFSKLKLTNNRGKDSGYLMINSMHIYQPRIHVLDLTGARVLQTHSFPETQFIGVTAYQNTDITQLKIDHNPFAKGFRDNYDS
Assay: PBM E-score of 8-mer (E-score (dimensionless, -0.5 to 0.5)); Tbr is Tbrain of the sea star Patiria miniata (Pm) or the sea urchin Strongylocentrotus purpuratus (Sp); higher = stronger binding preference
Details: the construct has about 5 more residues each side
In short: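 Primer extension turned Universal Agilent oligonucleotide arrays double-stranded. They were incubated with 200 nM protein in PBS (pH 7.5); the protein was a GST-fused Tbr T-box DNA-binding domain expressed in BL21 E. coli at 20 °C and purified on glutathione. Every ungapped 8-mer was scored from the scanned, quantified probe intensities, and the Universal PBM Analysis Suite gave each an enrichment E-score averaged over duplicate arrays.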

| Sequence | PBM E-score of 8-mer |
| --- | --- |
| TTGAGAAA | 0.0227 ± 0.14 |
| ATTAGCAG | 0.129 ± 0.045 |
| CATTCACG | 0.229 ± 0.041 |
| CTGTGAAA | 0.384 ± 0.0085 |
| TGTGAGAA | 0.43 ± 0.0057 |
| ACGAAGCT | -0.143 ± 0.014 |
| ACTAGACC | -0.3241 ± 0.0027 |
| AAGTGGTA | 0.165 ± 0.013 |
| AATCGCAT | 0.0479 ± 0.038 |
| CTGTTCAC | 0.263 ± 0.012 |
| AAGCGTGG | 0.0213 ± 0.089 |
| ACAGTGTC | 0.238 ± 0.0038 |
| CACCTGTA | 0.391 ± 0.009 |
| CATACAGG | -0.17 ± 0.0088 |
| ATCTCTCA | 0.226 ± 0.023 |
| GCGAGAAC | 0.375 ± 0.01 |
| ATGACCTC | -0.0665 ± 0.086 |
| AGGTGCAA | 0.4484 ± 0.0012 |
| AAAAGCGG | -0.261 ± 0.1 |
| AGTCATCG | -0.153 ± 0.0094 |
| GCTCGCAA | 0.242 ± 0.015 |
| ATTAGAAC | -0.161 ± 0.0031 |
| CATGCAGC | -0.0211 ± 0.03 |
| AGGTGTGG | 0.483 ± 0.0024 |
| CTTGACCC | -0.326 ± 0.035 |
| TCTTGTCA | 0.207 ± 0.023 |

| Sequence | PBM E-score of 8-mer |
| --- | --- |
| CAGATGTC | -0.0861 ± 0.049 |
| CTCACCTC | 0.449 ± 0.009 |
| GGTGCTTA | 0.0849 ± 0.048 |
| CACTCTAG | 0.223 ± 0.0029 |
| AACTTCCG | -0.141 ± 0.013 |
| ATGTGCGG | 0.0803 ± 0.028 |
| CGCACTTA | 0.293 ± 0.022 |
| ACACTTCT | 0.4266 ± 0.0042 |
| TGCGAACA | 0.396 ± 0.0075 |
| CACCTCCG | 0.447 ± 0.0095 |
| ATCAGAAT | -0.106 ± 0.065 |
| AAGGTGGC | 0.383 ± 0.021 |
| CGATTCAC | 0.143 ± 0.0046 |
| ACCACCCC | 0.191 ± 0.072 |
| ACTTCACA | 0.336 ± 0.011 |
| AGGGGGTG | 0.316 ± 0.027 |
| ACCGACTC | -0.012 ± 0.041 |
| AAACTCTC | -0.00208 ± 0.031 |
| AATCGCGT | 0.169 ± 0.035 |
| CTTGACAA | 0.328 ± 0.0034 |
| AACCTACC | -0.0696 ± 0.071 |
| CACTAAGA | 0.0202 ± 0.013 |
| GACCTTAC | -0.313 ± 0.028 |
| ATAGCACC | 0.416 ± 0.012 |
| GCAGGTGA | 0.4392 ± 0.002 |
| ACTCCACC | -0.0966 ± 0.022 |

| Sequence | PBM E-score of 8-mer |
| --- | --- |
| TGTGTGAA | 0.4728 ± 0.0017 |
| ATGGTGTG | 0.383 ± 0.0049 |
| ATGTGAAC | 0.175 ± 0.039 |
| AGGTGGGC | -0.0782 ± 0.065 |
| CTTCAATC | 0.0436 ± 0.043 |
| ACAAGTGT | 0.391 ± 0.0052 |
| ATCCCAAG | -0.275 ± 0.07 |
| AGTGTGAG | 0.4585 ± 0.0031 |
| CTGCGAAA | 0.368 ± 0.0074 |
| ATCGCGAA | 0.335 ± 0.046 |
| GTCGTTCA | 0.19 ± 0.052 |
| ACGACACG | 0.225 ± 0.062 |
| CCGACATC | -0.0298 ± 0.027 |
| AGTGCGTC | -0.147 ± 0.029 |
| GCGTGAAA | 0.4552 ± 0.0024 |
| AGGCGTGG | 0.265 ± 0.016 |
| CGAGGGAG | -0.0838 ± 0.048 |
| GAGGTGGC | 0.372 ± 0.036 |
| GCGCGAAA | 0.4397 ± 0.0003 |
| AACTGCAT | -0.201 ± 0.029 |
| GGTGAGGA | 0.364 ± 0.018 |
| GTATTCGA | 0.0428 ± 0.0073 |
| GTCCCCTA | -0.175 ± 0.076 |
| GAACACTA | 0.051 ± 0.077 |
| CTGTGTTA | 0.158 ± 0.045 |
| ATGTGACC | 0.112 ± 0.052 |

| Sequence | PBM E-score of 8-mer |
| --- | --- |
| AATGCTGG | -0.209 ± 0.026 |
| AGCAGGTA | -0.0669 ± 0.01 |
| CAAGGTCA | 0.0991 ± 0.0032 |
| GCTGTTCA | 0.0254 ± 0.024 |
| GACTCGAC | 0.0517 ± 0.016 |
| AGTTGTTA | 0.388 ± 0.011 |
| ATCAGGTA | -0.0936 ± 0.033 |
| CGTGCTAC | 0.185 ± 0.0064 |
| CACCTTCC | 0.4461 ± 0.0012 |
| CGAGACTC | 0.0667 ± 0.093 |
| ATCTCACG | 0.294 ± 0.016 |
| ACCTAAGT | 0.0966 ± 0.0054 |
| AAGTGCCG | 0.289 ± 0.025 |
| AGCAGGTC | 0.0259 ± 0.014 |
| ATCGACAA | 0.222 ± 0.036 |
| CTTCGATA | -0.00351 ± 0.034 |
| ATTGCGCG | 0.0393 ± 0.076 |
| TATGCGAA | 0.157 ± 0.0088 |
| AAGGCCGA | -0.191 ± 0.09 |
| ACACTACG | 0.283 ± 0.0065 |
| AAGTTAGC | 0.192 ± 0.011 |
| CCACCTAA | 0.146 ± 0.058 |
| ATTGCCTA | -0.134 ± 0.077 |
| AAAACCTG | 0.191 ± 0.063 |
| GCCAGTCA | 0.0625 ± 0.0016 |
| CACCTAAG | 0.381 ± 0.021 |

| Sequence | PBM E-score of 8-mer |
| --- | --- |
| CGTGACAC | 0.398 ± 0.02 |
| CCCGATTA | 0.0524 ± 0.024 |
| GGCGCTAA | 0.426 ± 0.0098 |
| AGAAAGCC | -0.195 ± 0.021 |
| ACGCCTGG | 0.236 ± 0.015 |
| CTTACACC | 0.395 ± 0.013 |
| ACGTAATA | -0.234 ± 0.071 |
| AGTATTGG | -0.0858 ± 0.022 |
| GTTGACGA | 0.211 ± 0.012 |
| ACTACGTA | -0.156 ± 0.012 |
| AGGCACCA | -0.171 ± 0.024 |
| CTTGACAC | 0.43 ± 0.023 |
| AACGCCTT | 0.3747 ± 0.00064 |
| AAGCAGTC | -0.167 ± 0.023 |
| ACCAGCCT | -0.14 ± 0.082 |
| GTTCGCGA | 0.338 ± 0.019 |
| TAGAACGA | -0.136 ± 0.028 |
| AGGGTGTC | 0.435 ± 0.014 |
| TACACTCA | -0.0251 ± 0.036 |
| ACCCCGCC | 0.119 ± 0.051 |
| CGCCTAAG | 0.0221 ± 0.02 |
| CGGGCAGC | -0.0554 ± 0.0018 |
| CGGCGAAA | -0.1403 ± 0.00085 |
| ATTCCTCG | -0.0674 ± 0.053 |
| ACTAGGTG | 0.425 ± 0.012 |
| CGAAAGTC | 0.0804 ± 0.023 |

| Sequence | PBM E-score of 8-mer |
| --- | --- |
| GCGGTGCC | 0.0932 ± 0.011 |
| AATTGGGA | -0.0137 ± 0.033 |
| CTCGCACC | 0.4721 ± 0.0042 |
| ACGTGAGA | 0.349 ± 0.0086 |
| GACCTCTA | -0.259 ± 0.07 |
| CGGTGTGC | 0 ± 0.12 |
| AGTCGACA | 0.253 ± 0.013 |
| ACTAAACT | -0.221 ± 0.1 |
| TTGCGCAA | 0.108 ± 0.0064 |
| CATTAAGG | -0.136 ± 0.13 |
| GGCGTGCA | -0.00275 ± 0.035 |
| GGTGAGAC | 0.3824 ± 0.0024 |
| ACATCACT | 0.0297 ± 0.063 |
| GGAGAGCC | -0.27 ± 0.039 |
| ATTGTTAC | 0.194 ± 0.057 |
| ATTGTCAC | 0.427 ± 0.016 |
| CAGAGGCA | -0.215 ± 0.071 |
| GTAGAACA | -0.0515 ± 0.048 |
| AAAGGTCA | -0.303 ± 0.043 |
| GTTAAACA | 0.00153 ± 0.043 |
| ATTGTCAA | 0.248 ± 0.039 |
| CTATTATC | -0.101 ± 0.018 |
| AAAAGGTT | -0.0316 ± 0.041 |
| CCAGGTGA | 0.339 ± 0.023 |
| AACACACC | 0.3 ± 0.019 |
| GGAGTGGA | -0.0457 ± 0.03 |

| Sequence | PBM E-score of 8-mer |
| --- | --- |
| CTACAGGC | -0.125 ± 0.0056 |
| ATCACCTA | 0.392 ± 0.022 |
| GGATGTTA | -0.00674 ± 0.011 |
| CTCAGAGA | -0.262 ± 0.012 |
| CTCCCGTA | -0.1898 ± 0.001 |
| CACCTTGA | 0.383 ± 0.017 |
| CGAAAAAA | 0.00041 ± 0.062 |
| GACACCTA | 0.48906 ± 2.8e-05 |
| GGGGGTCA | -0.0111 ± 0.17 |
| AAGGGATT | -0.212 ± 0.11 |
| ACGGTGCC | 0.158 ± 0.032 |
| ACGCTAGT | 0.036 ± 0.023 |
| ACGGCTCT | -0.15 ± 0.033 |
| CTCCTCAG | -0.0996 ± 0.015 |
| GTTTCGCA | 0.3685 ± 0.0028 |
| GATTCACA | 0.38 ± 0.041 |
| CAGAAGCG | 0.103 ± 0.04 |
| GCAACAAC | 0.0808 ± 0.019 |
| ATGTCAGA | -0.162 ± 0.069 |
| AAACCTTA | -0.0234 ± 0.053 |
